The target in this experiment is Estrogen receptor (Homo sapiens) (UniProt P03372). As to the kind of experiment: blockers of coactivator recruitment to ERα – biochemical, LOPAC library, TR-FRET, primary screen (AID 694).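 Also: receptor was agonist-bound with estradiol present during the assay.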 The following applies: TR-FRET ERalpha-coactivator peptide binding, stronger effect = higher value. For orientation: TR-FRET usually uses a lanthanide donor and a delayed reading to cut background.

Screen size: about 1,300 compounds; about 25 (2%) were called active. No rule for the calls is given here. Only a selection was taken, and actives are over-represented in it overall.

Chain of Estrogen receptor (Homo sapiens) (P03372 whole entry, looked up): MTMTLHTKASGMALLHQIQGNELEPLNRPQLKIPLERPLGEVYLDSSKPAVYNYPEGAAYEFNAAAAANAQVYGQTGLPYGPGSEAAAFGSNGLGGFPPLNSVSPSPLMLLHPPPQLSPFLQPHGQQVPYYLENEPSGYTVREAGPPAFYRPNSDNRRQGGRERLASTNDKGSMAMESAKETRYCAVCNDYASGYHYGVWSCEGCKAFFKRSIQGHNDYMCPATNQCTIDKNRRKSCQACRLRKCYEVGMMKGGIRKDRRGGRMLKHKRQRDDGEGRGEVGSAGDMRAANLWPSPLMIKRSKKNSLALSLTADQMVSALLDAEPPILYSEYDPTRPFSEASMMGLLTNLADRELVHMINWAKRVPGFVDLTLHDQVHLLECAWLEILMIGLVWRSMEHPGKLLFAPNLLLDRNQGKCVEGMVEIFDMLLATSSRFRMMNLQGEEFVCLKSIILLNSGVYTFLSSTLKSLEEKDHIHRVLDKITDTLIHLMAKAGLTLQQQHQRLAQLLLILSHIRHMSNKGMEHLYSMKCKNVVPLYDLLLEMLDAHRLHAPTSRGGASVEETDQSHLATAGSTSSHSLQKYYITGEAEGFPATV

As usually defined, the inhibition is the change of the read-out against control, counted positive when it falls. Consider `Nn1nnc2ccccc21`, for which the inhibition reads like this: (at 45 µM) -3.33% (inactive); (inhibition, at 15 µM) -2.11%.

As for `Nc1nc2c(nc(Br)n2C2OC3COP(=O)(O)O[C@@H]3C2O)c(=O)[nH]1` (stereo not given in full), the inhibition (at 45 µM) was -3.13% (inactive) and the inhibition (inhibition, at 15 µM) is -2.06%.

In the case of `CC(CCc1ccccc1)NCC(O)c1ccc(O)c(C(N)=O)c1` (stereo not given), the inhibition was 5.4% (inactive) (at 45 µM) and 3.9% (inhibition, at 15 µM).

As for `O=C1c2c(O)cc(O)cc2OC(c2ccc(O)c(O)c2)C1O` (stereo not given), the inhibition reads like this: (at 45 µM) 7.88% (inactive); (inhibition, at 15 µM) 5.23%.

With `CCCCOC(=O)NS(=O)(=O)c1sc(CC(C)C)cc1-c1ccc(Cn2c(CC)nc3c(C)cc(C)nc32)cc1`, the inhibition is 8.38% (inactive) (at 45 µM) and 2.57% (inhibition, at 15 µM).

Turning to `Cn1cnc2c(NCc3ccccc3)nc(NCCO)nc21`, the inhibition was 3.75% (inactive) (at 45 µM) and 1.76% (inhibition, at 15 µM).

As to `O=C(O)CNC(=O)C(CS)Cc1ccccc1` (stereo not given), the inhibition reads like this: (at 45 µM) -3.83% (active); (inhibition, at 15 µM) 50.5%.

With `C/C(=C\c1ccc(C(=O)O)cc1)c1ccc2c(c1)C(C)(C)CCC2(C)C`, the inhibition was 40.9% (inactive) (at 45 µM) and 34.2% (inhibition, at 15 µM).

For `O=C(/C=C/c1ccc(O)cc1)c1ccc(O)cc1O`, the inhibition reads like this: (at 45 µM) 10.8% (inactive); (inhibition, at 15 µM) -3.98%.

As for `CCN1CCc2nc(N)oc2CC1`, the inhibition is -3.72% (inactive) (at 45 µM) and -5.11% (inhibition, at 15 µM).

Regarding `CCCCCCCCCCCCC/C=C/C(O)C(N)CO` (stereo not given), the inhibition (at 45 µM) is 17.6% (inactive) and the inhibition (inhibition, at 15 µM) was -17.3%.

Consider `Cc1cc(N)c2ccccc2[n+]1CCCCCCCCCCCCCC[n+]1c(C)cc(N)c2ccccc21`, for which the inhibition by setting is: (at 45 µM) 73.8% [fluorescence artefact?] (active); (inhibition, at 15 µM) 65.9%.

As for `Nc1nc(N)c2nc(CNc3ccc(C(=O)NC(CCC(=O)O)C(=O)O)cc3)cnc2n1` (stereo not given), the inhibition runs as follows: (at 45 µM) 1.53% (inactive); (inhibition, at 15 µM) -2.57%.

Turning to `CCCc1c(OCCCOc2ccc(OCC(=O)O)cc2)ccc(C(C)=O)c1O`, the inhibition is -1.06% (inactive) (at 45 µM) and 5.6% (inhibition, at 15 µM).

With `NS(=O)(=O)c1cc2c(cc1Cl)NC=NS2(=O)=O`, the inhibition was -2.72% (inactive) (at 45 µM) and 1.82% (inhibition, at 15 µM).

For the compound `CN1CCc2cc(Cl)c(O)cc2[C@@H](c2ccccc2)C1`, the inhibition runs as follows: (at 45 µM) 1.68% (inactive); (inhibition, at 15 µM) 0.35%.

As to `CC(C)C1C2CCC(C2)C1N` (stereo not given), the inhibition by setting is: (at 45 µM) -15.6% (inactive); (inhibition, at 15 µM) -0.95%.

Take `C=CCN1CCc2c(cc(O)c(O)c2Cl)C(c2ccccc2)C1` (stereo not given): the inhibition (at 45 µM) is -1.29% (inactive) and the inhibition (inhibition, at 15 µM) was -1.34%.

Turning to `OCC1O[C@H](O)C(Cl)C(O)C1O` (stereo not given in full), the inhibition reads like this: (at 45 µM) 2.62% (inactive); (inhibition, at 15 µM) 2.64%.

For `C[N+](C)(C)CCC(=O)c1cccc2ccccc12`, the inhibition reads like this: (at 45 µM) 4.57% (inactive); (inhibition, at 15 µM) 3.36%.

As for `NCCNS(=O)(=O)c1cccc2cnccc12`, the inhibition reads like this: (at 45 µM) -4.68% (inactive); (inhibition, at 15 µM) -3.64%.

For `OC[C@H]1O[C@@H](n2cnc3cncnc32)[C@H](O)[C@@H]1O`, the inhibition by setting is: (at 45 µM) -0.26% (inactive); (inhibition, at 15 µM) -1.71%.

With `NC(N)=N[C@@H](CCC(=O)O)C(=O)O`, the inhibition is -1.09% (inactive) (at 45 µM) and 5.9% (inhibition, at 15 µM).

Consider `C[C@]12CCC(=O)C=C1CC[C@@H]1[C@@H]2[C@@H](O)C[C@@]2(C)[C@H]1CC[C@]2(O)C(=O)COC(=O)CCC(=O)O`, for which the inhibition reads like this: (at 45 µM) 0.81% (inactive); (inhibition, at 15 µM) 1.7%.

In the case of `C[n+]1cc2c3c(ccc2c2ccc4cc5c(cc4c21)OCO5)OCO3`, the inhibition runs as follows: (at 45 µM) 7.36% (inactive); (inhibition, at 15 µM) 3.96%.

As to `CCCCC#Cc1nc(N)c2ncn([C@@H]3O[C@H](C(=O)NCC)[C@@H](O)[C@H]3O)c2n1`, the inhibition (at 45 µM) was -0.57% (inactive) and the inhibition (inhibition, at 15 µM) was 5.8%.

For the compound `[N-]=[N+]=Nc1ccc(C(=O)CSC[C@H](NC(=O)CC[C@H](N)C(=O)O)C(=O)NCC(=O)O)cc1`, the inhibition (at 45 µM) was 75.4% [fluorescence artefact?] (active) and the inhibition (inhibition, at 15 µM) is 74%.

With `COc1ccccc1N1CCN(CCCNc2c(C)c(=O)n(C)c(=O)n2C)CC1`, the inhibition reads like this: (at 45 µM) -0.24% (inactive); (inhibition, at 15 µM) 1.69%.

For `CN(CCOc1ccc(C[C@H](Nc2ccccc2C(=O)c2ccccc2)C(=O)O)cc1)c1ccccn1`, the inhibition is, setting by setting: (at 45 µM) 2.05% (inactive); (inhibition, at 15 µM) 2.17%.

For `CC[C@@H](C)[C@H]1O[C@]2(CC[C@@H]1C)C[C@@H]1C[C@@H](C/C=C(\C)[C@@H](O[C@H]3C[C@H](OC)[C@@H](O[C@H]4C[C@H](OC)[C@@H](O)[C@H](C)O4)[C@H](C)O3)[C@@H](C)/C=C/C=C3\CO[C@@H]4[C@H](O)C(C)=C[C@@H](C(=O)O1)[C@]34O)O2`, the inhibition runs as follows: (at 45 µM) -0.86% (inactive); (inhibition, at 15 µM) 3.41%.

As to `CNC(=O)Oc1ccc2c(c1)[C@]1(C)CCN(C)[C@@H]1N2C`, the inhibition is, setting by setting: (at 45 µM) -8.56% (active); (inhibition, at 15 µM) 56.6%.

For `O=c1cc(O)cc(/C=C/c2ccc(O)c(O)c2)o1`, the inhibition (at 45 µM) was 5.73% (inactive) and the inhibition (inhibition, at 15 µM) is 4.2%.

In the case of `Nc1nc(OCc2ccccc2)c2[nH]cnc2n1`, the inhibition is, setting by setting: (at 45 µM) -3.48% (inactive); (inhibition, at 15 µM) -5.45%.

For `O=C(O)CCCCCC[C@H]1C(=O)NC(=O)N1CC[C@@H](O)C1CCCCC1`, the inhibition reads like this: (at 45 µM) 4.54% (inactive); (inhibition, at 15 µM) 37.6%.

Take `O=c1[nH]cnc2[nH]ncc12`: the inhibition runs as follows: (at 45 µM) -22.8% (inactive); (inhibition, at 15 µM) -0.71%.

Turning to `N=c1nc(N2CCCCC2)cc(N)n1O`, the inhibition reads like this: (at 45 µM) 2.01% (inactive); (inhibition, at 15 µM) -3.53%.

For the compound `Oc1cc2c(c(Cl)c1O)CCNCC2c1ccccc1` (stereo not given), the inhibition is -1.88% (inactive) (at 45 µM) and 4.73% (inhibition, at 15 µM).

On to `N[C@@H](CC(=O)O)C(=O)O`, for which the inhibition runs as follows: (at 45 µM) -5.55% (inactive); (inhibition, at 15 µM) -8.89%.

For the compound `CN[C@H]1CC[C@@H](c2ccc(Cl)c(Cl)c2)c2ccccc21`, the inhibition by setting is: (at 45 µM) 4.49% (inactive); (inhibition, at 15 µM) 4.91%.

Regarding `Nc1ncnc2c1ncn2[C@@H]1O[C@H](C(=O)NC2CC2)[C@H](O)C1O` (stereo not given in full), the inhibition reads like this: (at 45 µM) -7.62% (inactive); (inhibition, at 15 µM) -0.92%.

As for `COc1ccc(CCNC[C@@H](O)c2ccc(O)cc2)cc1OC`, the inhibition is 1.27% (inactive) (at 45 µM) and 1.3% (inhibition, at 15 µM).

`Brc1ccc([C@H]2CN3CCSC3=N2)cc1`: the inhibition is, setting by setting: (at 45 µM) -14.5% (inactive); (inhibition, at 15 µM) -5.52%.

For the compound `CC(C)C[C@H](NC(=O)[C@@H](O)[C@H](N)Cc1ccccc1)C(=O)O`, the inhibition was -3.72% (inactive) (at 45 µM) and 0.08% (inhibition, at 15 µM).

Take `CC1(C)CCC2=C(O1)c1ccccc1C(=O)C2=O`: the inhibition by setting is: (at 45 µM) 0.18% (inactive); (inhibition, at 15 µM) -0.19%.

With `NC(C(=O)N[C@@H]1C(=O)N2C(C(=O)O)=C(Cl)CS[C@H]12)c1ccccc1` (stereo not given in full), the inhibition (at 45 µM) was -11.2% (inactive) and the inhibition (inhibition, at 15 µM) came to -2.54%.

In the case of `CCCCCCCCCCCCCCSCC(=O)O`, the inhibition (at 45 µM) was 97.7% [fluorescence artefact?] (active) and the inhibition (inhibition, at 15 µM) is 66.6%.

As for `N#C/C(=C\c1c[nH]c2ccccc12)C(=O)c1ccc(O)c(O)c1`, the inhibition was 4.91% (inactive) (at 45 µM) and 10.1% (inhibition, at 15 µM).

Take `NCCNC(=O)c1ccc(Cl)cc1`: the inhibition reads like this: (at 45 µM) -1.66% (inactive); (inhibition, at 15 µM) 0.74%.

Regarding `COC(=O)[C@H](NC(=O)c1cc(-c2ccccc2)nc2ccccc12)c1ccccc1`, the inhibition reads like this: (at 45 µM) 1.85% (inactive); (inhibition, at 15 µM) 2.38%.

Turning to `N.N.N.N.N.N.N.N.N.N.N.N.N.N.O.O.[Cl-].[Cl-].[Cl-].[Cl-].[Cl-].[Cl-].[Ru+4].[Ru+5].[Ru+5]`, the inhibition runs as follows: (at 45 µM) 100% [fluorescence artefact?] (active); (inhibition, at 15 µM) 99.8%.

For the origin of these results see PubChem BioAssay AID694 (Emory University Molecular Libraries Screening Center, 2007).
